The record followed here is article PMC4336329 (PLoS ONE, 2015).

Screen size: about 310,000 compounds; about 14,000 (4.5%) showed an effect of 50% or more. Effects have a minus sign here. Only a selection was taken, and strong results are over-represented in it overall.
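Further: peak tail current of the secondary pulse compared with the same well before compound.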

In this experiment the target is human ether-à-go-go-related gene (hERG) potassium channel (human, UniProt Q12809). The experiment can be described thus: primary screen, population patch clamp on CHO cells stably expressing hERG; higher = less effect of the substance.
human ether-à-go-go-related gene (hERG) potassium channel, sequence (Q12809 whole entry, looked up): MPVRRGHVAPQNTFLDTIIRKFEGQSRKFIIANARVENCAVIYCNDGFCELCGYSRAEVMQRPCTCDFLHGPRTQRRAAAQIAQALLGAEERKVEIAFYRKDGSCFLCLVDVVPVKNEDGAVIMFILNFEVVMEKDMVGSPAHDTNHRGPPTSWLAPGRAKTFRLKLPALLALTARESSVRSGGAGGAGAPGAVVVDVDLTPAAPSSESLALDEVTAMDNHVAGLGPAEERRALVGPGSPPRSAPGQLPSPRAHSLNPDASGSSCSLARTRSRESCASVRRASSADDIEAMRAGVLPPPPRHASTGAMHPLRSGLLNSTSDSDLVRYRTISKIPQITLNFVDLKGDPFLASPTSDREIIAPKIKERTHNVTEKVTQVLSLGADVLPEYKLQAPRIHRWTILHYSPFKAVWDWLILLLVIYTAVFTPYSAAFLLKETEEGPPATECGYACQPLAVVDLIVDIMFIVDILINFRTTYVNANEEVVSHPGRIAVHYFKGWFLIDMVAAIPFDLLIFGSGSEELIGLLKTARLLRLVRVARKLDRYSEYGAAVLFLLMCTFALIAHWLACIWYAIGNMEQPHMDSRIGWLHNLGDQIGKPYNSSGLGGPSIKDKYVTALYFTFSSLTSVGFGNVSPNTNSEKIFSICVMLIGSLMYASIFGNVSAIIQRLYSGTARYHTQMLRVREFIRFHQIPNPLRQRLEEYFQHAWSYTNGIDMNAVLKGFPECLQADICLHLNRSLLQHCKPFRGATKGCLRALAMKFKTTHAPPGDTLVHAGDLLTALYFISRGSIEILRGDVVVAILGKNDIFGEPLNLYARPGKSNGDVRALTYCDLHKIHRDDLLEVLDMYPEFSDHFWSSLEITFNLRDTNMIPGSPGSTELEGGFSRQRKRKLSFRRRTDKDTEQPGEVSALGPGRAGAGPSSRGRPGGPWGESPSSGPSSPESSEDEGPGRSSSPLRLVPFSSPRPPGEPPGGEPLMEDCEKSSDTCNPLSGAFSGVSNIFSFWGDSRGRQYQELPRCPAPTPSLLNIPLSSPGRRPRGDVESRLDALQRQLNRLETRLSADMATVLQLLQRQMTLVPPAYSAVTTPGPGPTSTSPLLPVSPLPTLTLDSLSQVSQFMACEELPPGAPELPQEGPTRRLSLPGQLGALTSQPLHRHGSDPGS
Regarding `O=C(C1CCCO1)N1CCc2ccccc21` (stereo not shown), the “hERG current change (%, negative = inhibition) at 10uM” value was 17.1%. Next, `Cc1ccn2cc(-c3cccc(NC(=O)c4ccccc4)c3)nc2c1`: -19.6%; `Cc1nc(SCCc2ccccc2)[nH]c(=O)c1C`: 19.6%. For `O=C(N/N=C/C=C/c1ccccc1)c1cccc(Br)c1` the value was 5.3%; for `CCCCn1cnc2c([nH]c3ccccc32)c1=O`, 15.7%; for `COC(=O)c1cn(NC(=O)C2CCC(C(C)(C)C)CC2)c(=O)c2ccccc12` (stereo not shown), 13.7%. As for `Cc1ccc(NC(=O)C2CSC3(C)CCC(=O)N23)cc1S(=O)(=O)N1CCCCCC1` (stereo not shown), the “hERG current change (%, negative = inhibition) at 10uM” value is given as -55.4%. For `CCNC(=S)N/N=C(\C)c1ccc2c(c1)OCCO2` the value was 13.4%; for `CC1CCCCN1CCCNC(=O)c1ccc2nc(N3CCCCC3)sc2c1` (stereo not shown), -22.8%; for `O=C(NCCSCc1ccccc1)c1ccc(Cl)c(S(=O)(=O)N2CCOCC2)c1`, -50%. Next, `COc1ccc(C(=O)c2ccccc2Cl)cc1`: -34.5%; `CCOC(=O)c1c(C)nsc1NCc1ccccc1`: 5.94%.

On to `COc1ccc(C(=O)C2CCCN(Cc3ccc(C)s3)C2)c(OC)c1` (stereo not shown), for which the “hERG current change (%, negative = inhibition) at 10uM” value is recorded as -53.7%. Regarding `O=C(COc1cc2oc(=O)c3c(c2cc1Cl)CCC3)NCC1CCC(C(=O)O)CC1` (stereo not shown), the “hERG current change (%, negative = inhibition) at 10uM” value was determined as 5.36%. For `Cc1cccc(-n2c(C)cc(/C=N\NC(=O)c3ccco3)c2C)c1` the value was -12.8%; for `CC(=O)n1cc([C@H]2C=C(C(=O)Nc3ccccc3)O[C@@H](OCCCCO)C2)c2ccccc21`, -25%.

On to `CC#CCN(Cc1ccco1)C(=O)c1ccc(OC2CCN(Cc3ccccn3)CC2)cc1`, for which the “hERG current change (%, negative = inhibition) at 10uM” value is -60.3%. For `O=C1CCCC2=C1C(c1ccco1)Nc1ccc(C(=O)c3ccccc3)cc1N2` (stereo not shown) the value was 6.94%; for `COc1ccc(N2CCN(C(=O)c3cc(=O)c4cc(C)c(C)cc4o3)CC2)cc1`, 0.819%. Next, `Cl.O=C(NCCCN1CCOCC1)c1ccc(Cl)c(S(=O)(=O)N2CCCCCC2)c1`: -50.6%. For `COc1ccc2[nH]c(=O)c(CN(Cc3cccnc3)C(=O)Nc3ccccc3)cc2c1` the value was -54.6%.

As for `CN(C)c1ccc(/C=C2\SC(N3CCCCC3)=NC2=O)cc1`, the “hERG current change (%, negative = inhibition) at 10uM” value is recorded as -21.8%.

For the compound `Cc1ccc2c(CN(C)Cc3cccc(Cl)c3)cc(=O)oc2c1C`, the “hERG current change (%, negative = inhibition) at 10uM” value amounted to 12%.

Consider `O=C(NCCc1c[nH]c2ccccc12)c1ccccc1`, for which the “hERG current change (%, negative = inhibition) at 10uM” value is given as 4.79%. For `CCOC(=O)C1CCN(C(=O)Cc2ccc(-c3ccccc3)cc2)CC1` the value was -57.7%; for `Cc1cc(Nc2ccc(C(=O)N3CCCCC3)cc2)c2cccc(C)c2n1`, -23.5%; for `Cc1ccc2nc3c(c(Nc4cccc(O)c4)c2c1)CCC3.Cl`, -70%.

Turning to `CC(=O)N1CCN(Cc2nc3cc(NC(=O)COc4cccc(C)c4)ccc3n2C)CC1.Cl`, the “hERG current change (%, negative = inhibition) at 10uM” value is recorded as -15.3%. Next, `C/C(=N/NC(=O)c1ccc2c(c1)OCO2)c1cccc([N+](=O)[O-])c1`: -10.1%; `COc1ccc(S(=O)(=O)N2CCN(CC(=O)Nc3cc(Cl)ccc3Cl)CC2)cc1`: -7.44%; `CN=C1S/C(=C\c2ccc(OCC(=O)OC)c(OC)c2)C(=O)N1C`: 12.6%. Turning to `C/C(O)=C/c1nc2ccccc2[nH]c1=O`, the “hERG current change (%, negative = inhibition) at 10uM” value is reported as -5.26%. Next, `O=C(c1ccco1)N(Cc1ccc(Cl)cc1)Cc1ccco1`: -41.2%; `O=C(CN1CCN(C(=O)C2CCCO2)CC1)Nc1ccc(Cl)cc1` (stereo not shown): -40.9%. For `C=CCc1cc(Cl)ccc1OCCNCCCOC.O=C(O)C(=O)O` the value was -37.9%. Next, `O=C(NC1CCCC1)c1cc2nc(-c3ccco3)cc(C(F)(F)F)n2n1`: 20.1%.

Take `COC(=O)[C@@]1(Cc2ccc(OC)cc2)[C@H]2c3cc(C(=O)N(C)C)n(CCSCCO)c3C[C@H]2CN1C(=O)c1ccccc1`: the “hERG current change (%, negative = inhibition) at 10uM” value worked out at -18.4%. For `CCOC(=O)c1oc2cccc(O)c2c1C` the value was -7.22%; for `COc1cc(/C=C/CO)cc(OC)c1OC/C=C(\C)CCC=C(C)C`, 1.34%; for `CC(=O)c1ccc(O)c(CSC2=NCCS2)c1`, 19.8%. Regarding `COc1ccc(CN2CCN(CCCc3ccccc3)C(CCO)C2)c(O)c1` (stereo not shown), the “hERG current change (%, negative = inhibition) at 10uM” value is on record as -83.1%.

For `O=C(CNC(=S)N(CCCN1CCOCC1)Cc1cccs1)NCc1ccc(Cl)cc1`, the “hERG current change (%, negative = inhibition) at 10uM” value is on record as -67.7%.

Regarding `COc1ccc(-c2nnc(SCC(=O)c3cc(C)n(Cc4cccs4)c3C)o2)cc1`, the “hERG current change (%, negative = inhibition) at 10uM” value is reported as 5.36%.

Consider `O=C(NCc1ccco1)C1CCCN(S(=O)(=O)c2ccc(-n3cnnn3)cc2)C1` (stereo not shown), for which the “hERG current change (%, negative = inhibition) at 10uM” value is recorded as -61.8%. Next, `CSCCC(NC(=O)c1ccc(Cl)cc1Cl)C(=O)NNC(=O)c1ccncc1` (stereo not shown): -6.73%. For `Cc1ccc(C)c(N2CCN(C(=O)CCNC(=O)Cn3ccc4ccccc4c3=O)CC2)c1` the value was -3.39%; for `COc1ccc(CNC(=O)CSc2n[nH]c(N)n2)cc1OC`, -77.5%.

Regarding `COc1cccc(C(=O)N2CCOCC2)c1`, the “hERG current change (%, negative = inhibition) at 10uM” value was 20.2%. For `Cc1ccc(OP(=O)(O)Oc2ccc(C)cc2)cc1` the value was 2.09%; for `CC(C)OCCCN(C)C1CCN(S(=O)(=O)c2csc(C(N)=O)c2)CC1`, 13.1%; for `CCOc1ccc(C(=O)Nc2ccccc2N2CCCC2)cc1`, -22.8%. For `COc1ccc(-c2cc(C(F)(F)F)n3nc(C(=O)N4CCN5CCCC5C4)cc3n2)cc1OC` (stereo not shown) the value was -64.4%; for `CC(C)(C)NC(=O)[C@@H]1C[C@@H]2CCCC[C@@H]2CN1C[C@@H](O)[C@H](Cc1ccccc1)NC(=O)[C@H](CC(N)=O)NC(=O)c1ccc2ccccc2n1.CS(=O)(=O)O`, -72.1%; for `O=C(CCn1c(=O)c2ccccc2n(Cc2ccccc2)c1=O)NC1CCN(Cc2ccccc2)CC1`, -42.5%. For `O=C(Cc1ccc([N+](=O)[O-])cc1)N1CCN(Cc2ccc3c(c2)OCO3)CC1` the value was -45.5%; for `Cc1ccc(-n2nnc3c(=O)n(CC(=O)N4CCOCC4)cnc32)cc1`, -3.25%.

Take `Fc1ccc(Cn2nnnc2CN2CCN(C3CCCC3)CC2)cc1`: the “hERG current change (%, negative = inhibition) at 10uM” value is recorded as -49.1%. With `Cc1nc(Sc2nnnn2-c2ccccc2)c(C#N)c(C)c1C`, the “hERG current change (%, negative = inhibition) at 10uM” value was -21.3%.

Regarding `CCn1c(CNC(=O)COc2ccc(C(C)C)cc2)nnc1SCC(=O)NC1CCCCC1C` (stereo not shown), the “hERG current change (%, negative = inhibition) at 10uM” value is -16.8%.

On to `CC1CCN(S(=O)(=O)c2ccc(NC(=O)C3CSC4(C)CCC(=O)N34)cc2)CC1` (stereo not shown), for which the “hERG current change (%, negative = inhibition) at 10uM” value was -6.34%. For `CCC1(c2ccccc2)NC(=O)N(CC(=O)Nc2ccc(Cl)c(S(=O)(=O)N3CCCCC3)c2)C1=O` (stereo not shown) the value was 12.4%; for `CCn1c(=S)sc2c(=O)n(CC(=O)Nc3cccc(Cl)c3)c(C)nc21`, 6.27%. Next, `Cc1c(N/C=C/C(=O)C(F)(F)F)c(=O)n(-c2ccccc2)n1C`: 20.2%; `O=C1NC(=O)C(CCc2ccncc2)(c2ccccc2)C(=O)N1`: 5.76%. For `C/C(=N\NC(N)=O)c1ccc(Cl)cc1` the value was 6.12%; for `Cn1ncc2c(Nc3ccc([N+](=O)[O-])cc3)nc(Cl)nc21`, 18.9%; for `CC1(CC(=O)N/N=C/c2ccc(OCc3ccc(Cl)cc3Cl)cc2)OCCCO1`, 5.38%.

Regarding `O=C(C1COc2ccccc2O1)N1CCN(c2nc3c(F)cc(F)cc3s2)CC1` (stereo not shown), the “hERG current change (%, negative = inhibition) at 10uM” value stood at -16.6%. For `O=C(O)CC1Sc2nc3ccccc3n2C1=O` (stereo not shown) the value was 8.05%; for `COc1cccc(-c2nnc(SCC(N)=O)n2-c2ccc(Cl)cc2)c1`, -9.7%. `CC(=O)N1CCN(c2ccccc2NC(=O)c2ccco2)CC1`: the “hERG current change (%, negative = inhibition) at 10uM” value was -38.9%. In the case of `Clc1ccc2oc(SCc3cccnc3)nc2c1`, the “hERG current change (%, negative = inhibition) at 10uM” value came out at -16.2%.

As for `Cc1cc(=O)n2nc(N3CCC(C(=O)NCc4cccc(Br)c4)CC3)sc2n1`, the “hERG current change (%, negative = inhibition) at 10uM” value is on record as -51.4%. On to `COCCCNCCCOc1ccc(Cl)cc1Br`, for which the “hERG current change (%, negative = inhibition) at 10uM” value is listed as -39.2%.

As for `CCc1nn(CCCC(=O)NCc2ccc(C)cc2)c(=O)c2cc3occc3n12`, the “hERG current change (%, negative = inhibition) at 10uM” value is reported as -8.1%.

Take `Cc1ccc(NC(=O)c2c([N+](=O)[O-])c(C(C)(C)C)nn2C)c(C)c1`: the “hERG current change (%, negative = inhibition) at 10uM” value came out at 20.7%. For `COc1ccc(CCNC(=O)C2CCN(S(=O)(=O)c3cnc[nH]3)CC2)cc1OC`, the “hERG current change (%, negative = inhibition) at 10uM” value is 13.7%. Next, `COc1ccc(NC(=O)CN(c2ccccc2F)S(=O)(=O)c2ccc(C)cc2)cc1`: 10.6%; `CC1CCN(c2ccccc2NC(=O)c2ccc(Br)o2)CC1`: -0.73%.

For `Cc1ccc(C(=O)N/C(=C\c2cccc([N+](=O)[O-])c2)C(=O)OCN2C(=O)c3ccccc3C2=O)cc1`, the “hERG current change (%, negative = inhibition) at 10uM” value is given as -11%. As for `Cc1cccc(C(C)Nc2ccc([N+](=O)[O-])cn2)c1` (stereo not shown), the “hERG current change (%, negative = inhibition) at 10uM” value is on record as -68.9%.

In the case of `CCN(CC(=O)Nc1ccc(NC(C)=O)cc1)C(=O)c1cccc2ccccc12`, the “hERG current change (%, negative = inhibition) at 10uM” value is reported as 1.23%.

In the case of `COc1ccccc1C(=O)C1CCCN(C(=O)Nc2ccccc2F)C1` (stereo not shown), the “hERG current change (%, negative = inhibition) at 10uM” value is given as 37.3%. Next, `C/C=C/c1ccc(OCC(=O)Nc2ccncc2)c(OC)c1`: -14.9%. Next, `COc1ccc(CCNCC(=O)Nc2ccc(C(=O)N3CCCCC3)cc2)cc1.O=C(O)C(=O)O`: 4.75%. On to `COc1cccc(/C(O)=C2/C(=O)C(=O)N(Cc3ccco3)C2c2ccncc2)c1` (stereo not shown), for which the “hERG current change (%, negative = inhibition) at 10uM” value is listed as 15.2%.

Turning to `O=C(Cn1cc(SCc2cccc(Cl)c2)c2ccccc21)N1CCOCC1`, the “hERG current change (%, negative = inhibition) at 10uM” value is on record as -33.1%. With `N/C(Cc1ccc([N+](=O)[O-])cc1)=N\OC(=O)c1ccccc1F`, the “hERG current change (%, negative = inhibition) at 10uM” value came to -35.6%. Consider `COCCn1nnnc1CN(CCc1ccccc1)Cc1cc2cc(OC)ccc2[nH]c1=O`, for which the “hERG current change (%, negative = inhibition) at 10uM” value is -47.8%. On to `CC(CCc1ccccc1)NC(=O)CN1CCN(c2ccc(O)cc2)CC1` (stereo not shown), for which the “hERG current change (%, negative = inhibition) at 10uM” value was -37.1%. For `Clc1cccc(OCCCCN2CCCCC2)c1` the value was -36.6%.
